Results: PubChem BioAssay (NCI)
The panel holds about 83,000 compounds, 20% with a hit somewhere; the sample as a whole holds those more often.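 Each cell line was grown in a 96-well plate and treated with one concentration of compound for 48 hours. Values below 10 were considered active.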 A number with no mark means an inactive call. Active and inactive are the calls of the source.

System: MDA-MB-468 breast
Assay: NCI-60 one-dose screen, 48 h (100 = growth as untreated, 0 = no growth, -100 = all killed)
Settings: 10 µM unless noted

Structure (SMILES)	growth
O=C(Oc1ccc[nH]c1=O)c1cccc(Cl)c1	89.8%
CCOC(=O)c1cccc(NC2=C(Cl)C(=O)c3nc(C)ccc3C2=O)c1	-33.4% (active)
O=C(CCn1c[n+](CC(=O)c2ccc(F)cc2)c2ccccc21)Nc1cccc2cccnc12	-15.5% (active)
COC(=O)[C@H](Cc1cn(C)cn1)NC(=O)[C@H](CC(=O)OCc1ccccc1)NC(=O)Nc1cc(C(F)(F)F)cc(C(F)(F)F)c1	-74.2% [100 µM] (active)
COc1ccc(-c2nc3c(c(-c4ccccc4)nn3-c3ccccc3)c(-c3ccc(N4CCOCC4)cc3)c2C#N)cc1	97.8%
CC(=O)Cc1cccnc1	97.1%
COc1cccc(-c2nc3sccn3c2-c2ccnc(NCCCNS(=O)(=O)c3ccc(C(F)(F)F)cc3)c2)c1	42.5%
CCC(C)NCc1ccccc1 (stereo not drawn)	100%
C=C1C(=O)O[C@H]2[C@H]1CC/C(COC(=O)n1ccnc1C)=C\CC[C@@]1(C)O[C@@H]21	76.4%
c1ccc(-c2nn(-c3ccccc3)[n+](-c3ccccc3-c3ccccc3)n2)cc1	-38.6% (active)
N#C/C(=C\c1ccc(-c2ccc(F)cc2)o1)C(=O)Nc1ncc(Cc2ccc(Cl)cc2Cl)s1	-54.9% (active)
CCN1CCN(c2nc(NNC(=O)c3ccc(OC)cc3)nc(N3CCN(C(c4ccccc4)c4ccccc4)CC3)n2)CC1	10.7%
COc1cc(-c2nc(SCC(C)C)nc(Nc3cccc4ccccc34)c2C#N)cc(OC)c1OC	116%
